# Assay results reported in PubChem BioAssay AID504332 (National Center for Advancing Translational Sciences (NCATS), 2011).
# Among all 350,000 compounds or so, about 31,000 (8.9%) were called active. Inconclusive results (about 15%) are left out. Many of the other results were omitted from the sample, so actives are more common in it than they were. Unmarked numbers belong to inactive results. The call rests on the fitted dose curve; in most records, active means well fitted inhibition curve with a large enough effect; inconclusive means small, poorly fitted or top-dose-only effect; inactive means no such curve, though single readings can be large or run the other way.
# Target: Histone-lysine N-methyltransferase EHMT2 (Homo sapiens) (UniProt Q96KQ7)
# Sequence (Q96KQ7 913-1193 limits assumed): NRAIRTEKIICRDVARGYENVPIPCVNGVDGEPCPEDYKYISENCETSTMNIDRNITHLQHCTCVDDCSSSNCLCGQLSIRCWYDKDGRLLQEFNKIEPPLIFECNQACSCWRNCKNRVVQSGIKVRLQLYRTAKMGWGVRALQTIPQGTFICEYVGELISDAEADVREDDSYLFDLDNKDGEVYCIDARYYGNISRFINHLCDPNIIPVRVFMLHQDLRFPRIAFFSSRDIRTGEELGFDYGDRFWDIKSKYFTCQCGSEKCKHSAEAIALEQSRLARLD
# Experiment: qHTS Assay for Inhibitors of Histone Lysine Methyltransferase G9a; further: nearly all actives have a fitted effect of over 75% in size
# Conditions: G9a H3K9 monomethylation, AlphaScreen, 2 h; series mostly up to 59 µM; activity, negative = inhibition: at the top concentration
# In short: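 Enzyme 20 nM + cpd, 15 min RT; add b-H3K9 pep 500 nM / SAM 20 uM; 2 h RT; anti-H3K9me1 Ab 0.5 ug/mL + SA donor / anti-rabbit acceptor beads 20 ug/mL each, 10 min; AlphaScreen read.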
# On the % scale 0 is the no-effect control and ±100 the full control effect; potency means the concentration at half of the fitted maximal effect.
SMILES,"activity, negative = inhibition",Potency
Cc1ccccc1CSc1nc(-c2ccccc2)nc2c1Cc1c(CO)cnc(C)c1O2,0.451%,
CN(C(=O)CSc1nnc(NC(=O)Nc2ccccc2)s1)c1ccccc1,12.2%,
COc1cc2c(cc1OC)[C@@H](Cc1cc(OC)c(OC)c(OC)c1)[N+](C)(CCCOC(=O)CC/C=C/CCC(=O)OCCC[N+]1(C)CCc3cc(OC)c(OC)cc3[C@H]1Cc1cc(OC)c(OC)c(OC)c1)CC2 (some centres not stated),6.96% [at 12.7 µM],
O=C(Cc1ccc(F)cc1)N/N=C/c1ccc2c(c1)OCO2,17.5% [at 102 µM],
O=C(/C=C/c1cccc(C(F)(F)F)c1)N1CCN(c2ccccn2)CC1,13.1% [at 102 µM],
CN1/C(=C\C(=O)c2cccnc2Cl)C(C)(C)c2ccccc21,-5.31%,
Cc1cc(=O)n2[nH]c(-c3cccc(Cl)c3)cc2n1,-10.1% [at 102 µM],
CCCCOc1ccc(C(=O)Nc2cccc(-c3nc4ccccc4o3)c2C)cc1,-21%,
CCCCn1c(N)c(N(CC)C(=O)c2ccc(N(C)S(=O)(=O)c3ccc(C)cc3)cc2)c(=O)[nH]c1=O,8.91% [at 12.7 µM],
CCOC(=O)c1sc(NC(=O)CSc2nc(O)c(Cc3ccccc3)c(=O)[nH]2)nc1C,,50.1 µM (active)
CN1C(=O)C2(OCCCO2)c2cc(Cl)ccc21,19.4% [at 102 µM],
O=C(CCNC(=O)c1ccc([N+](=O)[O-])cc1)NC1CCCCC1,-10.3% [at 102 µM],
CC(=O)NC(=S)Nc1ccc(NC(=O)c2cccnc2)cc1,-0.83% [at 102 µM],
Cc1cccn2c(=O)c3cc(C(=O)NC4CCCCC4)sc3nc12,3.36% [at 102 µM],
COc1ccc(C2CC(=O)NC(=O)C2)cc1,53.6% [at 102 µM],
O=C(CC1C(=O)N(c2ccccc2)C(=O)N1CCc1cccs1)Nc1ccc(F)cc1 (configuration not stated),5.32%,
O=c1ccnc(Nc2ccc(Cl)cc2)[nH]1,1.74% [at 102 µM],
Oc1c(CN2CCCC2)cc(COCc2ccccc2)c2cccnc12,-18% [at 12.7 µM],
COc1cc(C(=O)Nc2ccc(OCc3cc(=O)n4cc(C)sc4n3)cc2)cc(OC)c1OC,-3.43%,
Oc1ccc(CN2CCN(c3ncccn3)CC2)cc1,,79.4 µM (active)
CCCCN1C(=O)c2[nH]nc(-c3ccccc3O)c2C1c1cccc(OCc2ccccc2)c1 (configuration not stated),-0.0883%,

SMILES,"activity, negative = inhibition",Potency
O=c1[nH]oc(O)c1-c1ncc(C(F)(F)F)cc1Cl,,44.7 µM (active)
Nc1nc(SCC(=O)Nc2ccc(Cl)c([N+](=O)[O-])c2)n[nH]1,-3.46% [at 12.7 µM],
Cc1ccc(C2C3=C(Nc4[nH]n(-c5ccccc5)c(=O)c42)c2ccccc2C3=O)cc1 (configuration not stated),,3.16 µM (active)
CCn1c2ccc(F)cc2c2nnc(SCCN3CCOCC3)nc21,,44.7 µM (active)
COc1ccc(NC(=O)COCc2cc(-c3ccco3)on2)cc1,-6.26%,
COc1ccc([C@H]2CC(=O)C=C(c3ccc(CO)cc3)C2)cc1,11.2% [at 0.501 µM],
Cc1ccc(C)c(Cn2c(=O)n(CCC(=O)NCc3ccc4c(c3)OCO4)c(=O)c3sccc32)c1,-4.46%,
COc1ccccc1NC(=S)N1CCN(c2ccc(F)cc2)CC1,-4.21% [at 0.501 µM],
COc1ccc(C(=O)NCc2ccc(C)cc2)cc1S(=O)(=O)N1CCCC1,-16.6% [at 0.0925 µM],
Cc1sc2ncnc(N3CCC(C(=O)Nc4ccc(F)cc4Cl)CC3)c2c1C,-22.6% [at 12.7 µM],
COc1ccc(-n2c(SCC(N)=O)nc3c(oc4ccccc43)c2=O)cc1,-2.44%,
CCN1CCN(Cc2c(O)ccc3oc(C)c(C(=O)Nc4ccc(C)cc4C)c23)CC1,-23.5%,
Cc1ccc(S(=O)(=O)NCCSc2ccccc2)cc1[N+](=O)[O-],-13.4%,
COC(=O)c1c(NC(=O)c2ccc(Cl)c(Cl)c2)sc2c1CCCC2,-44.1%,
CC(OC(=O)CNC(=O)c1cccc(F)c1)C(=O)NC1CCCCC1C (configuration not stated),2.6% [at 102 µM],
Cc1ccc(S(=O)(=O)N(Cc2cccc([N+](=O)[O-])c2)C(=O)N2CCN(C)CC2)cc1,6.51% [at 2.33 µM],
O=C(CSc1nnc(N2CCOCC2)n1-c1cccc(F)c1)N1CCN(c2ccccn2)CC1,-9.34% [at 12.7 µM],
CC1(C)O[C@@H]2[C@H](O1)[C@@H](CO)O[C@H]2n1c(N2CCCCC2)nc2c(N)ncnc21,9.14% [at 0.501 µM],
CCN(CC)c1ccc([N+](=O)[O-])cc1C(=O)O,,50.1 µM (active)
COc1ccc(N2C(=O)c3cccc4cccc(c34)C2=O)nn1,-3.86% [at 12.7 µM],
CCN1CCN(CCNC(=O)c2ccc3c(c2)NC(=O)/C(=C\c2ccc(OC)c(OC)c2)S3)CC1,4.92% [at 0.0925 µM],

SMILES,"activity, negative = inhibition",Potency
Cc1cccc(C(=O)NCCc2nc3ccccc3n2Cc2ccccc2Cl)c1,-2.51%,
COc1ccc(CNC(=O)/C(C#N)=C/c2cccc(OC)c2OC)cc1,44% [at 0.501 µM],
COc1cc(/C=C(\C#N)c2nc3c(s2)CC(C)CC3)ccc1O (configuration not stated),,50.1 µM (active)
COc1cccc(C(=O)Nc2ccc3oc(-c4ccc5ccccc5c4)nc3c2)c1,-48.7%,
O=C(N=C1SC2CS(=O)(=O)CC2N1c1cc(Cl)ccc1Cl)C1CC1 (configuration not stated),0.566% [at 102 µM],
Cc1ccc(C(=O)NCCc2nnc(SCC(=O)Nc3cccc(C(=O)O)c3)n2C)cc1,10.2% [at 0.501 µM],
CC(=O)Nc1cc(C(=O)NCc2ccc(F)cc2Cl)ccc1Sc1ccc(Cl)cc1,-3.69%,
Cc1nc2ccccc2c(C)c1C(=O)c1ccc(F)cc1,,50.1 µM (active)
C=CCN1CN(S(=O)(=O)c2ccc(OC)cc2)c2nc3ccccc3nc21,,7.08 µM (active)
COc1cc(/C=N/NC(=O)CNC(=O)c2ccncc2)ccc1OC(C)=O,15.1% [at 102 µM],
Cc1c(CNC(C)c2ccccc2)c(C(=O)O)c(C)n1Cc1c(F)cccc1Cl (configuration not stated),-5.36%,
O=C(O)c1ccccc1CSc1nc2ccccc2s1,,10 µM (active)
Cc1ccc(/C=C/C(=O)OCC(=O)Nc2cccnc2Cl)cc1,5.18% [at 12.7 µM],
CCOC(=O)N1CCN(Cc2nc(Cc3cccc(C(F)(F)F)c3)no2)CC1,0.109% [at 102 µM],
CCc1nn(CC(=O)N2CCN(c3ccc(Cl)cc3)CC2)c(=O)c2cc3occc3n12,-0.323%,
CCOc1ccc(Nc2nc(Cc3nnc(SCC(=O)NC4CCCC4)n3C)cs2)cc1,,28.2 µM (active)
CCC(C)C(=O)Nc1ccccc1N1CCN(c2ccc(F)cc2)CC1 (configuration not stated),0.656% [at 102 µM],
CCOc1ccc(-c2cc3c(=O)n(CC(=O)NCc4ccc(OC)cc4)ccn3n2)cc1,0.34% [at 12.7 µM],
CCCN(CCC)C(=S)Nc1cc(C(=O)OC)ccc1C(=O)OC,4.81% [at 102 µM],
CCn1c(SCC(=O)Nc2cc(C)c(Cl)cc2OC)nnc1-c1ccco1,-6.92%,
